The full data set covers some 7,900 targets. This sample favours those with a hit. About 0.6% of all pairs of compound and target were hits.
What was measured:
Experiment in all cases: log2 fold change, soluble protein after heating vs DMSO (PISA); higher = thermal stabilisation; K562 cells, 10 uM, 30 min; active = over 0.2 and 3.5 SD of the protein, either way, in both replicates (recomputed)
saracatinib = compound: CN1CCN(CCOc2cc(OC3CCOCC3)c3c(Nc4c(Cl)ccc5c4OCO5)ncnc3c2)CC1 [saracatinib]
How it was run: (§1)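 K562 cells at 2×10^6 cells/mL were treated with 10 μM compound for 30 min. Aliquots were heated for 3 min across 48°C-58°C, pooled, and extracted in PBS with 0.5% NP-40 at 4°C; soluble protein was the supernatant after 21,000xg for 90 min. Soluble protein was quantified by TMTpro 16plex LC-MS/MS with channel sums equalised, and reported as log2 fold change in thermal stability against DMSO controls, with values from duplicates.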

sotrastaurin = compound: CN1CCN(c2nc(C3=C(c4c[nH]c5ccccc45)C(=O)NC3=O)c3ccccc3n2)CC1 [sotrastaurin]
How it was run: as §1

alvocidib = compound: CN1CC[C@H](c2c(O)cc(O)c3c(=O)cc(-c4ccccc4Cl)oc23)[C@H](O)C1 [alvocidib]
How it was run: as §1

Tubastatin A = compound: CN1CCc2c(c3ccccc3n2Cc2ccc(C(=O)NO)cc2)C1 [Tubastatin A]
How it was run: as §1

[1] = compound: CNC(=O)C1=CC=CC=C1NC2=NC(=NC=C2Cl)NC3=C(C=C(C=C3)N4CCOCC4)OC
How it was run: as §1

defactinib = compound: CNC(=O)c1ccc(Nc2ncc(C(F)(F)F)c(NCc3nccnc3N(C)S(C)(=O)=O)n2)cc1 [defactinib]
How it was run: as §1

rucaparib = compound: CNCc1ccc(-c2[nH]c3cc(F)cc4c3c2CCNC4=O)cc1 [rucaparib]
How it was run: as §1

[2] = compound: CNc1nc(-c2ccc3c(N)n[nH]c3c2)cc(N2C[C@@H](C(=O)NC3CCCCC3)CC[C@H]2C)n1
How it was run: as §1

encorafenib = compound: COC(=O)N[C@@H](C)CNc1nccc(-c2cn(C(C)C)nc2-c2cc(Cl)cc(NS(C)(=O)=O)c2F)n1 [encorafenib]
How it was run: as §1

[3] = compound: COC(=O)[C@H](CCSC)NC(=O)C1=C(C=C(C=C1)NC[C@H](CS)N)C2=CC=CC=C2
How it was run: as §1

Measured: log2 fold change

CHMP4C (UniProt Q96CF2)
Sequence of UniProt Q96CF2 (Q96CF2 whole entry, looked up): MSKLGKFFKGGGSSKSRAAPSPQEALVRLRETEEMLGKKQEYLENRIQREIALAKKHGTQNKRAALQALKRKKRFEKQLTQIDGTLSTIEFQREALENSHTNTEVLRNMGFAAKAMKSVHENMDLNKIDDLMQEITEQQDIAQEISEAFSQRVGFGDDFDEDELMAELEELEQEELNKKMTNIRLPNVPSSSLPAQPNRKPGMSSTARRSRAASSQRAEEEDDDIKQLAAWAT
inactive: saracatinib 0 | sotrastaurin 0.042 | alvocidib 0.02 | Tubastatin A -0.009 | [1] -0.173 | defactinib -0.047 | rucaparib -0.032 | [2] -0.138 | encorafenib -0.097 | [3] 0.007

CS (UniProt O75390)
inactive: saracatinib -0.001 | sotrastaurin 0.02 | alvocidib -0.074 | Tubastatin A -0.015 | [1] 0.011 | defactinib -0.069 | rucaparib 0.022 | [2] -0.055 | encorafenib -0.042 | [3] -0.002

CDK13 (UniProt Q14004)
inactive: saracatinib -0.133 | sotrastaurin -0.121 | alvocidib -0.061 | Tubastatin A 0.042 | [1] -0.071 | defactinib -0.01 | rucaparib 0.06 | [2] -0.129 | encorafenib 0.104 | [3] 0.036

COX6B1 (UniProt P14854)
Sequence of UniProt P14854 (P14854 whole entry, looked up): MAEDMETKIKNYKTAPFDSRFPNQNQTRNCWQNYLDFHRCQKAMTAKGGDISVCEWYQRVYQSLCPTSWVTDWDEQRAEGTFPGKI
inactive: saracatinib 0.024 | sotrastaurin -0.012 | alvocidib 0.039 | Tubastatin A -0.069 | [1] 0.015 | defactinib -0.023 | rucaparib 0.022 | [2] -0.061 | encorafenib -0.043 | [3] 0.008

CDKN2AIP (UniProt Q9NXV6)
inactive: saracatinib 0.057 | sotrastaurin 0.023 | alvocidib 0.018 | Tubastatin A 0.013 | [1] 0.052 | defactinib 0.055 | rucaparib -0.055 | [2] 0.033 | encorafenib 0.02 | [3] -0.029

CNTN4 (UniProt Q8IWV2)
inactive: saracatinib -0.026 | sotrastaurin -0.033 | alvocidib -0.065 | Tubastatin A 0.256 | [1] -0.225 | defactinib -0.06 | rucaparib -0.01 | [2] -0.016 | encorafenib -0.082 | [3] 0.004

CDK12 (UniProt Q9NYV4)
Sequence of UniProt Q9NYV4 (Q9NYV4 whole entry, looked up): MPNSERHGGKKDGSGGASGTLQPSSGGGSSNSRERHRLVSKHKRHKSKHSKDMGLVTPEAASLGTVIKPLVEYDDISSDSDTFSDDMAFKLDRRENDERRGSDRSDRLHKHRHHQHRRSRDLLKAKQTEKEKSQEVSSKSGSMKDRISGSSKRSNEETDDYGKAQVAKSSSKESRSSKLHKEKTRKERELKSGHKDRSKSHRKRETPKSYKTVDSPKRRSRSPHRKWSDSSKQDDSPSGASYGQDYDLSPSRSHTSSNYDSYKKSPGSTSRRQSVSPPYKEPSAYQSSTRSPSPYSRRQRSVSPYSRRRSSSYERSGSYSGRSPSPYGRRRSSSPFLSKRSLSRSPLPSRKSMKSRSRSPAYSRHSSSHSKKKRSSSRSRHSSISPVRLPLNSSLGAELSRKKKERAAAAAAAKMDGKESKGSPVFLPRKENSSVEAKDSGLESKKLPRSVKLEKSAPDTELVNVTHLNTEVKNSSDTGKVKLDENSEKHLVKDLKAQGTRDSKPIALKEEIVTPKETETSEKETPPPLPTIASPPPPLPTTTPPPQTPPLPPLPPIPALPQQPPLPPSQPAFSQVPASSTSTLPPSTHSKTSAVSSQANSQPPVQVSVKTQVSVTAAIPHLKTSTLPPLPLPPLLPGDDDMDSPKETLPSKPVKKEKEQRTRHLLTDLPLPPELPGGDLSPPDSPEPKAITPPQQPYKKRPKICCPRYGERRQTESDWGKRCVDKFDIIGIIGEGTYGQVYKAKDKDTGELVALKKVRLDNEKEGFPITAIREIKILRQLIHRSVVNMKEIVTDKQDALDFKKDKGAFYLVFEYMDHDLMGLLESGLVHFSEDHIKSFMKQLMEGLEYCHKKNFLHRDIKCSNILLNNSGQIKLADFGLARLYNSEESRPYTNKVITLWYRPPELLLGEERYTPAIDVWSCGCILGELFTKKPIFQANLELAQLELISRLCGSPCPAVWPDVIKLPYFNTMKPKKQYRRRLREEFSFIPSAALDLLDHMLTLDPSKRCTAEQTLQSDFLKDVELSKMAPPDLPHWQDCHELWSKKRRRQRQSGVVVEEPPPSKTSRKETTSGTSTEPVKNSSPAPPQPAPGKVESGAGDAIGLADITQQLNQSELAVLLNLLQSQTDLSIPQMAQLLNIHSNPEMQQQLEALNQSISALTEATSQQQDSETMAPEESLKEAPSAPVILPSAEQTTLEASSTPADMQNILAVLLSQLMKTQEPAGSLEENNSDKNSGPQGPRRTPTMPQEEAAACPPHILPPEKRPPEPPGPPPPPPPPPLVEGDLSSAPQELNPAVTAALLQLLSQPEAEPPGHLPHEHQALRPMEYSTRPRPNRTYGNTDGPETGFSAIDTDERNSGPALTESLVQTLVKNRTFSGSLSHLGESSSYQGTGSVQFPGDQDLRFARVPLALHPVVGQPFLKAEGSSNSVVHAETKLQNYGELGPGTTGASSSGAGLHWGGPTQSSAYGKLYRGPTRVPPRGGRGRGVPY
inactive: saracatinib -0.113 | sotrastaurin -0.406 | alvocidib 0.122 | Tubastatin A 0.165 | [1] -0.309 | defactinib -0.052 | rucaparib 0.072 | [2] 0.003 | encorafenib 0.09 | [3] 0.157

CAMK2G isoform 6 (UniProt Q13555)
inactive: saracatinib -0.005 | sotrastaurin -0.088 | alvocidib 0.123 | Tubastatin A -0.012 | [1] 0.25 | defactinib 0.14 | rucaparib 0.061 | [2] 0.129 | encorafenib 0 | [3] -0.074

CORO2A (UniProt Q92828)
inactive: saracatinib 0.016 | sotrastaurin 0.015 | alvocidib -0.021 | Tubastatin A -0.055 | [1] 0.053 | defactinib -0.015 | rucaparib -0.266 | [2] -0.097 | encorafenib 0.21 | [3] -0.028

CSNK2B (UniProt P67870)
Sequence of UniProt P67870 (P67870 whole entry, looked up): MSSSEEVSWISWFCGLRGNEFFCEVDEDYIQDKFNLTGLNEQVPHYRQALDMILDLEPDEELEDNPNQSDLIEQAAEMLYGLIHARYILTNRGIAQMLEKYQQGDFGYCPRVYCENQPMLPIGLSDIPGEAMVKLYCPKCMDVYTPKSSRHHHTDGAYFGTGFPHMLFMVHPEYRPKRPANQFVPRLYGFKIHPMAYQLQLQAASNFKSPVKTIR
inactive: saracatinib 0.074 | sotrastaurin 0.036 | alvocidib -0.035 | Tubastatin A 0.021 | [1] 0.246 | defactinib -0.09 | rucaparib -0.116 | [2] -0.031 | encorafenib 0.024 | [3] 0.038

COQ7 (UniProt Q99807)
inactive: saracatinib 0.024 | sotrastaurin 0.055 | alvocidib 0.009 | Tubastatin A -0.009 | [1] 0.043 | defactinib 0.03 | rucaparib -0.062 | [2] -0.028 | encorafenib -0.058 | [3] 0.059

COASY isoform 2 (UniProt Q13057)
Sequence of UniProt Q13057 (Q13057 whole entry, looked up): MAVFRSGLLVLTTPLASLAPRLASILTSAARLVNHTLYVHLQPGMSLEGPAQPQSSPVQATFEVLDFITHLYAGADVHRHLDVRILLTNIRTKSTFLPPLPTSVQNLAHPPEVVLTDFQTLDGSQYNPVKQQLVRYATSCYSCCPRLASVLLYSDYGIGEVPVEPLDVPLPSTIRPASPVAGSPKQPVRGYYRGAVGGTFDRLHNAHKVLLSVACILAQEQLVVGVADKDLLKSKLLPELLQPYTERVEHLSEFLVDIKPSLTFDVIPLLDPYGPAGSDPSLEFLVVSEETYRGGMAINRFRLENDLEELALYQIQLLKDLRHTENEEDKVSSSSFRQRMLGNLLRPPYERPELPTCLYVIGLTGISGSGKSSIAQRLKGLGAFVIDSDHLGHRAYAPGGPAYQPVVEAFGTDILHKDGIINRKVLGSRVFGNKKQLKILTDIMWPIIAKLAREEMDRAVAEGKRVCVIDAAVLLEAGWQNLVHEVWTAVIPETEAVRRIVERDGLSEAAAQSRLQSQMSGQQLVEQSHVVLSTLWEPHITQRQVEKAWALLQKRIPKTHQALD
inactive: saracatinib 0.003 | sotrastaurin -0.001 | alvocidib -0.12 | Tubastatin A -0.001 | [1] 0.035 | defactinib -0.065 | rucaparib 0.011 | [2] -0.03 | encorafenib 0.034 | [3] -0.029

CALCOCO2 isoform 4 (UniProt Q13137)
inactive: saracatinib -0.03 | sotrastaurin -0.127 | alvocidib 0.033 | Tubastatin A 0.037 | [1] 0.012 | defactinib 0.017 | rucaparib -0.044 | [2] -0.034 | encorafenib 0.076 | [3] 0.021

CCNDBP1 (UniProt O95273)
Sequence of UniProt O95273 (O95273 whole entry, looked up): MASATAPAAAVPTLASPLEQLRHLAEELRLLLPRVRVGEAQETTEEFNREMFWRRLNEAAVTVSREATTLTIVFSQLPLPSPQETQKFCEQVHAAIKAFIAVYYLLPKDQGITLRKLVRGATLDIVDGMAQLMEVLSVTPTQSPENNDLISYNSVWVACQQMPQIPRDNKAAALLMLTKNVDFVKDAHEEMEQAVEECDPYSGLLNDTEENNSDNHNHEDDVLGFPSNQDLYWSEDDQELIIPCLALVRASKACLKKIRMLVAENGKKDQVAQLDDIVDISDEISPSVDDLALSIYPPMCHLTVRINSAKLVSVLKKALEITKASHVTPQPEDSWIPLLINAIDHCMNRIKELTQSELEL
inactive: saracatinib 0.078 | sotrastaurin -0.209 | alvocidib -0.007 | Tubastatin A 0.001 | [1] 0.115 | defactinib -0.107 | rucaparib -0.002 | [2] -0.04 | encorafenib 0.062 | [3] -0.027

CDK5 (UniProt Q00535)
inactive: saracatinib -0.008 | sotrastaurin 0.094 | alvocidib 0.142 | Tubastatin A -0.013 | [1] 0.029 | defactinib 0.143 | rucaparib 0.05 | [2] 0.006 | encorafenib 0.049 | [3] -0.042

CCAR2 isoform 2 (UniProt Q8N163)
inactive: saracatinib -0.102 | sotrastaurin -0.231 | alvocidib -0.254 | Tubastatin A 0.122 | [1] -0.083 | rucaparib -0.106 | [2] 0.031 | encorafenib -0.011 | [3] 0
active: defactinib -0.42

COMT (UniProt P21964)
active: Tubastatin A 0.4
inactive: saracatinib -0.046 | sotrastaurin 0.109 | alvocidib 0.004 | [1] 0.008 | defactinib -0.006 | rucaparib -0.018 | [2] 0.029 | encorafenib -0.039 | [3] -0.09

CPSF3 (UniProt Q9UKF6)
inactive: saracatinib 0.009 | sotrastaurin -0.086 | alvocidib -0.052 | Tubastatin A 0.04 | [1] 0.07 | defactinib -0.098 | rucaparib -0.011 | [2] -0.049 | encorafenib 0.03 | [3] -0.009

CPQ (UniProt Q9Y646)
inactive: saracatinib 0.039 | sotrastaurin -0.012 | alvocidib 0.045 | Tubastatin A 0.02 | [1] -0.049 | defactinib -0.035 | rucaparib -0.042 | [2] -0.031 | encorafenib 0.008 | [3] 0.006

CNN3 (UniProt Q15417)
Sequence of UniProt Q15417 (Q15417 whole entry, looked up): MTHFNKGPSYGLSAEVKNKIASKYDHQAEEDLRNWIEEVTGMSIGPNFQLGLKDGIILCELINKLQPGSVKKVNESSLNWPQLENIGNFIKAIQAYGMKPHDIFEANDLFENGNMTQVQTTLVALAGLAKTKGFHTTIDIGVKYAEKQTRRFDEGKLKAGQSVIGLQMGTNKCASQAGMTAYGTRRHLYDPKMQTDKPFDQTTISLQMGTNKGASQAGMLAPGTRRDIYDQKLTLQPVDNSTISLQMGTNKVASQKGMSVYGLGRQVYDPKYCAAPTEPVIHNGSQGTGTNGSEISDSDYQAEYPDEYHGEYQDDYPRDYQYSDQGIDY
inactive: saracatinib 0.063 | sotrastaurin -0.122 | alvocidib -0.017 | Tubastatin A 0.02 | [1] 0.036 | defactinib -0.13 | rucaparib 0.048 | [2] 0.008 | encorafenib 0.009 | [3] 0

CPD (UniProt O75976)
inactive: saracatinib -0.047 | sotrastaurin -0.011 | alvocidib -0.007 | Tubastatin A 0.03 | [1] -0.002 | defactinib -0.026 | rucaparib 0.017 | [2] -0.006 | encorafenib 0.042 | [3] 0.012

C19orf54 (UniProt Q5BKX5)
inactive: saracatinib 0.049 | sotrastaurin -0.221 | alvocidib 0.178 | Tubastatin A 0.092 | [1] 0.002 | defactinib -0.136 | rucaparib 0.255 | [2] -0.108 | encorafenib 0.005 | [3] -0.031

CSNK1D (UniProt P48730)
inactive: saracatinib -0.047 | sotrastaurin -0.038 | alvocidib 0.063 | Tubastatin A 0.039 | [1] 0.111 | defactinib 0.045 | rucaparib 0.032 | [2] -0.038 | encorafenib 0.06 | [3] -0.012

CEPT1 (UniProt Q9Y6K0)
inactive: saracatinib 0.015 | sotrastaurin 0.033 | alvocidib 0.029 | Tubastatin A 0.042 | [1] 0.001 | defactinib -0.005 | rucaparib -0.126 | [2] -0.056 | encorafenib 0.052 | [3] -0.056

CLASP2 isoform 3 (UniProt O75122)
Sequence of UniProt O75122 (O75122 whole entry, looked up): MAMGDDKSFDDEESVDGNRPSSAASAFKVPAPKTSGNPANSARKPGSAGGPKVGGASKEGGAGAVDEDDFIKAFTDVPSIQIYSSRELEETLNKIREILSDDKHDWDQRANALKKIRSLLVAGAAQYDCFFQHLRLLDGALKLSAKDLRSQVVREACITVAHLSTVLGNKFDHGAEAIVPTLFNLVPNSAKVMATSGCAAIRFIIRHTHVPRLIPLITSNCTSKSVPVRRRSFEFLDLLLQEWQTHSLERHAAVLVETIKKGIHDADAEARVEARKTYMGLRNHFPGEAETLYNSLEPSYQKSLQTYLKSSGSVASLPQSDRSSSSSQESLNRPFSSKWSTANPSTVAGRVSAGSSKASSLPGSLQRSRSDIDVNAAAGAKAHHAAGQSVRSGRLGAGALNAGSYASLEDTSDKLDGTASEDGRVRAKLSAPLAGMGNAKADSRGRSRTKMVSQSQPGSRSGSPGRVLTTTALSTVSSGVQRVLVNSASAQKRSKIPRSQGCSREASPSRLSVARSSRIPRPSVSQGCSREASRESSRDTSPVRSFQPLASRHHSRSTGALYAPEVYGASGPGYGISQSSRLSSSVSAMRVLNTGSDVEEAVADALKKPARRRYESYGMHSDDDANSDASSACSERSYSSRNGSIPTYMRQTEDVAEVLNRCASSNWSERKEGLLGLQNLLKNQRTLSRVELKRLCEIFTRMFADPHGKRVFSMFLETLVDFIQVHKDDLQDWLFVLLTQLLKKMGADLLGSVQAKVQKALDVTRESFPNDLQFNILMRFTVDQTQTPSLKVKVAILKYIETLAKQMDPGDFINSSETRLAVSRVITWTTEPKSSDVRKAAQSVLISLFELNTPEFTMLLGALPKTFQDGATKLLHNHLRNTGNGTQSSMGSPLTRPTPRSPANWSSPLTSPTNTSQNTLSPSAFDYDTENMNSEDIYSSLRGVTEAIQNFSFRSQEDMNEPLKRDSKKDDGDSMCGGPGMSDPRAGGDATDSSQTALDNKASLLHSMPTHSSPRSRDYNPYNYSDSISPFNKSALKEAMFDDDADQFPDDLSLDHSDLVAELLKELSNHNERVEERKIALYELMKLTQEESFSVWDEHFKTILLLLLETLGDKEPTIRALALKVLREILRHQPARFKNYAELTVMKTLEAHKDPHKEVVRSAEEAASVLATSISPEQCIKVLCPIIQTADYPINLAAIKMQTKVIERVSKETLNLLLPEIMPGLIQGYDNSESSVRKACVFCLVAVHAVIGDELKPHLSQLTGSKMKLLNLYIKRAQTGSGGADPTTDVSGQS
inactive: saracatinib -0.073 | sotrastaurin -0.232 | alvocidib -0.132 | Tubastatin A 0.016 | [1] -0.041 | defactinib -0.1 | rucaparib 0.015 | [2] 0.035 | encorafenib 0.084 | [3] -0.043

CDK1 (UniProt P06493)
Sequence of UniProt P06493 (P06493 whole entry, looked up): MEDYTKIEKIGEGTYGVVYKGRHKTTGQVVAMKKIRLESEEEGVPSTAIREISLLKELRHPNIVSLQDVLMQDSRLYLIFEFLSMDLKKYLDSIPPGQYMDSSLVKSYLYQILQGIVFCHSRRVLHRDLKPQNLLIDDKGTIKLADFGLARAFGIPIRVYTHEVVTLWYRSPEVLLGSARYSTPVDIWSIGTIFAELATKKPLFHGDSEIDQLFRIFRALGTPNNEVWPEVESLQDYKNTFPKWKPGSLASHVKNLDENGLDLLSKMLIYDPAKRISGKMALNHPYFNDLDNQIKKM
inactive: saracatinib 0.007 | sotrastaurin -0.045 | alvocidib -0.063 | Tubastatin A 0.018 | [1] -0.043 | defactinib -0.118 | rucaparib 0.013 | [2] 0.01 | encorafenib -0.01 | [3] 0.003

CRLF3 (UniProt Q8IUI8)
inactive: saracatinib -0.209 | sotrastaurin -0.124 | alvocidib -0.161 | Tubastatin A 0.054 | [1] 0.051 | defactinib -0.076 | rucaparib 0.026 | [2] 0.036 | encorafenib 0.074 | [3] -0.013

CLSPN (UniProt Q9HAW4)
inactive: saracatinib 0.076 | sotrastaurin 0.002 | alvocidib -0.102 | Tubastatin A 0.039 | [1] 0.053 | defactinib -0.183 | rucaparib -0.11 | [2] -0.102 | encorafenib 0.031 | [3] 0.047

CLCN3 isoform 2 (UniProt P51790)
inactive: saracatinib 0.104 | sotrastaurin -0.002 | alvocidib -0.079 | Tubastatin A -0.06 | [1] -0.018 | defactinib -0.009 | rucaparib -0.002 | [2] -0.015 | encorafenib -0.027 | [3] -0.014

CAMSAP1 isoform 3 (UniProt Q5T5Y3)
inactive: saracatinib -0.084 | sotrastaurin -0.175 | alvocidib -0.027 | Tubastatin A 0.071 | [1] -0.191 | defactinib 0.051 | rucaparib 0.048 | [2] -0.071 | encorafenib 0.065 | [3] 0.017

From the supplement of paper PMC10849652
